System: HFF
Assay: cell viability relative to DMSO control; higher = less cytotoxic
Details: 1 µM; 72 h
Description: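 Single-dose cytotoxicity screen of the MMV Pandemic Response Box at 1 uM on human foreskin fibroblasts (HFF), 72 h at 37 C. Viability measured by MTT (OD 550 nm) and normalised to the DMSO control (% survival).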

CCOC(=O)/C=C/[C@H](C[C@@H]1CCNC1=O)NC(=O)[C@H](CC)n1cccc(NC(=O)c2cc(C)on2)c1=O gave a cell viability of 68.3%.
With CCOc1ccc(/C=N/NC(=O)C2CC2c2ccc(C(C)(C)C)cc2)cc1OCC (configuration not stated) the cell viability was 57.3%.
With O=C1NC(=S)N/C1=C\c1cc(Br)cc(Br)c1O the cell viability was 72.6%.
Work on CC[C@H](CO)Nc1nc(NCc2ccccc2)c2ncn(C(C)C)c2n1 yielded a cell viability of 68.9%.
For COc1cc(Cc2cnc(N)nc2N)cc(OC)c1OC, the cell viability was 64.8%.
Work on CCc1c(O)nc2ccc(F)cc2c1OCC1CCC1 yielded a cell viability of 56.8%.
For CN(C)CCCOc1ccc(-c2ccc3ncc4c(c3c2)n(C2CCOCC2)c(=O)n4C)cn1, the cell viability was 60.6%.
With Cc1ccc(NC(=O)c2cc(Cl)ccc2O)cc1 the cell viability was 65.7%.
For CC(C)(C)c1cc(C(=O)/C(C#N)=N/Nc2cccc(Cl)c2)no1, the cell viability was 53%.
NCC(=O)Nc1ccc(-n2nc(C(F)(F)F)cc2-c2ccc3c(ccc4ccccc43)c2)cc1 showed a cell viability of 80.7%.
Oc1ccc(NCc2ccccc2OCc2ccccc2)cc1 showed a cell viability of 70.1%.
For O=c1cc(OCc2ccccc2)ccn1Cc1ccccc1, the cell viability was 68.5%.
With C=C[C@]1(C)C[C@@H](OC(=O)CS[C@@H]2C[C@H]3CC[C@@H](C2)N3C)[C@]2(C)[C@H](C)CC[C@]3(CCC(=O)[C@H]32)[C@@H](C)[C@@H]1O the cell viability was 72.2%.
For Cc1ncc([N+](=O)[O-])n1CC(O)CN1CCOCC1 (configuration not stated), the cell viability was 61.1%.
In the case of O=C(NNC(=S)Nc1ccc(Cl)cc1)c1ccncc1, the cell viability is reported as 64.2%.
CCc1cc(CCC(=O)Nc2ccccc2O)c(O)nc1C was tested, and the cell viability was 71.2%.
Molecule CC(C)(C)NC(=O)[C@@H]1CN(Cc2cnc3occc3c2)CCN1C[C@@H](O)C[C@@H](Cc1ccccc1)C(=O)N[C@H]1c2ccccc2C[C@H]1O has a cell viability of 72.6%.
CN(C)CCNC(=O)c1cccc2cccnc12 gave a cell viability of 61.2%.
Work on O=C(Nc1[nH]c(=O)ncc1F)c1ccccc1 yielded a cell viability of 64.8%.
Work on COc1ccc(COc2cc3oc(=O)c4cc(C(C)O)ccc4c3cc2OC)cc1 (configuration not stated) yielded a cell viability of 57.3%.
Molecule NC(=O)c1ccc(I)c([N+](=O)[O-])c1 has a cell viability of 71.1%.
With CCCC1(C2CC2)c2cc(Cl)ccc2NC(=O)N1C (configuration not stated) the cell viability was 62.3%.
In the case of N[C@H]1CCC[C@H]1C(=O)O, the cell viability is reported as 70.6%.
With CC(C)(C)c1ccc(C(Cn2cccc(C(F)(F)F)c2=O)NC2Cc3ccccc3C2)cc1 (configuration not stated) the cell viability was 67.8%.
CCc1ccccc1OCCN1CCCCCC1 showed a cell viability of 55.1%.
O=C(O)c1ccc(-c2ccc(O[C@H]3O[C@H](CO)[C@@H](O)[C@H](O)[C@@H]3O)cc2)cc1 was tested, and the cell viability was 63.9%.
In the case of Nc1ccc(-c2nc3cc(C(F)(F)F)ccc3n2C23CC4CC(CC(C4)C2)C3)cc1, the cell viability is reported as 66.3%.
C(=C\c1nc2ccccc2[nH]1)/c1ccc2c(c1)OCO2 showed a cell viability of 63.4%.
OC(Cn1cncn1)(Cn1cncn1)c1ccc(F)cc1F was tested, and the cell viability was 66.7%.
CCOc1ccc(C(=O)NCCc2ccccc2)cc1 was tested, and the cell viability was 63.9%.
Molecule O=[N+]([O-])c1ccc2c(CCc3c[nH]c4ccccc34)c[nH]c2c1 has a cell viability of 61.9%.
Molecule C[Si]1(C)CCN(Cc2cc(-c3ccc(Cl)cc3)n(-c3ccc(Cl)cc3)n2)CC1 has a cell viability of 82.5%.
O=C(NCc1cccc2ccccc12)c1cccs1 showed a cell viability of 66%.
O=P(O)(O)C(CCCc1cccc(Oc2ccccc2)c1)S(=O)(=O)O (configuration not stated) gave a cell viability of 74.4%.
O=C(O)/C=C/C=C/c1cccc(Oc2cc(Cl)cc(Cl)c2)c1 gave a cell viability of 63.3%.
CCNC(=O)Nc1cn2c(-c3ncc(CC)cn3)cc(-c3cccnc3)cc2n1 gave a cell viability of 71.6%.
Cc1cc(Nc2ccc(F)cc2)nc(SCc2nc3ccccc3[nH]2)n1 gave a cell viability of 66%.
